According to PubChem BioAssay AID2189 (The Scripps Research Institute Molecular Screening Center, 2009):
The list shows a part of the results. Calls of active or inactive are those of the source. Rule as the data show it: active = inhibition above about 4.9%; inactive = the rest.

Tested on: metallo-beta-lactamase IMP-1 (Pseudomonas aeruginosa)
Assay: IMP-1 metallo-beta-lactamase inhibitors, confirmation, biochemical, epi-absorbance, hits shared with VIM-2 screen (AID 2189);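 also: 0% = enzyme with vehicle and 100% = vehicle without enzyme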
Conditions: purified IMP-1 enzyme, absorbance substrate hydrolysis; at 5.6 µM; active compounds read high

inhibition, inactive:
NC(=O)c1ccc(NC(=O)COC(=O)c2c3c(nc4ccccc24)/C(=C\c2ccc4c(c2)OCO4)CCC3)cc1 -2.29%
c1ccc(-c2nccc(-c3ccc(-n4cnc5ccccc54)cc3)n2)nc1 0.59%
NS(=O)(=O)c1ccc(NC(=O)COC(=O)c2c3c(nc4ccccc24)/C(=C\c2ccc4c(c2)OCO4)CCC3)cc1 -2.39%

inhibition, active:
Cc1nn(C)cc1N1C(=O)c2cccc3c(N)ccc(c23)C1=O 29.8%
Nc1c(C(=O)c2cccs2)sc2nsc(SCCN3CCCCC3)c12 18.4%
CN1C(=O)c2cccc3c(N)ccc(c23)C1=O 36.2%
Cc1cc2nc3c(=O)n(Cc4ccccc4)c(=O)[nH]c3nc2cc1N 13.2%
C/C(=N\Nc1ccc(S(N)(=O)=O)cc1[N+](=O)[O-])c1cccs1 10.6%
COc1cc(/C=C2/SC(=S)N(Cc3ccccc3)C2=O)cc(OC)c1O 9.27%
CCC(=C/c1sc2ccc3ccccc3c2[n+]1C)/C=C1\Sc2ccc3ccccc3c2N1C 27.6%
Oc1ccc2ccc3cccc[n+]3c2c1 23.2%
